An excerpt weighted towards active compounds, which were near 1.3% of everything screened.
Mtb UGM inh – Mtb UDP-galactopyranose mutase inhibition; P9WIQ1; purified UGM, fluorescence polarization probe displacement; inhibition, % at 10 µM; hit rate 0.06% among 320,000; AID 504406; in the data active = inhibition above about 10%, passing the limit was not always enough
Target sequence (P9WIQ1 whole entry, looked up): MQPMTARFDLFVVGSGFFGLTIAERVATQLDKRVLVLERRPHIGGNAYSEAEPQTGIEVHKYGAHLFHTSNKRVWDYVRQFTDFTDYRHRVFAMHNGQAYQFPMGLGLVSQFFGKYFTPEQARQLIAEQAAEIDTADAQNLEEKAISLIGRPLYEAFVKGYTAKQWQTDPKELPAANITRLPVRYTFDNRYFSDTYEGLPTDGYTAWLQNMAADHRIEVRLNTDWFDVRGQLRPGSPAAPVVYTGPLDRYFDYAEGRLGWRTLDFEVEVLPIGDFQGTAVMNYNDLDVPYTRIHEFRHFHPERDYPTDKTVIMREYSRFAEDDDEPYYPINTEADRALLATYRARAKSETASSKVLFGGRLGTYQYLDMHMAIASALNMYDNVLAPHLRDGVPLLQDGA
FadD28 FP inh – inhibitors of Mycobacterium tuberculosis FadD28 bisubstrate binding; hit rate 0.22% among 360,000; inhibition, % at 12.5 µM; FadD28 bisubstrate probe binding, fluorescence polarization; in the data active = inhibition above about 8.5%, passing the limit was not always enough
Rv3671c protease – inhibits the M. tuberculosis serine protease Rv3671c; P9WHR9; inhibition, % at 5.96 µM; hit rate 0.048% among 320,000; AID 2606; in the data active = inhibition above about 38%;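 also: extracellular domain of Rv3671c used as enzyme; 0% = enzyme with DMSO and 100% = no enzyme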
BJeLR viability – kills HRASV12-expressing BJeLR cells; BJeLR (HRASV12) viability, CellTiter-Glo ATP luminescence, 48 h; inhibition, % (no concentration beside the values); hit rate 0.17% among 300,000; AID 1554; in the data active = inhibition above about 50%
RecA intein inh – blocks M. tuberculosis RecA intein splicing; P9WHJ3; cell-free RecA intein splicing, fluorescence; inhibition, % (no concentration beside the values); hit rate 0.75% among 290,000; AID 2221; in the data active = inhibition above about 30%;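 also: 0% = vehicle wells and 100% = reference inhibitor control wells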
PrP 5UTR inh – suppresses PrP 5' UTR mRNA reporter expression; AID 488862; cell-based PrP 5' UTR mRNA reporter, plate reader; hit rate 0.35% among 340,000; inhibition, % (test concentration not listed); in the data active = inhibition above about 52%; also: 0 = median of the neutral control wells
Starred values were filed as active, the others as inactive; ! = repeats disagree.

What do the screens show for `CC(CC(=O)c1cccs1)CC(=O)c1cccs1`?
Mtb UGM inh: -1; FadD28 FP inh: -2; Rv3671c protease: 2; BJeLR viability: 3; RecA intein inh: -3; PrP 5UTR inh: -71

What do the screens show for `Cc1cc(C(=O)CSc2ccc(F)cc2)cc(C)c1OC(=S)N(C)C`?
Mtb UGM inh: -1; FadD28 FP inh: -1; Rv3671c protease: 1; BJeLR viability: -2; RecA intein inh: 4; PrP 5UTR inh: 68*

What do the screens show for `Cc1ccc(C2CC(=O)NC(SCC(=O)Nc3nccs3)=C2C#N)cc1` (configuration not stated)?
Mtb UGM inh: 4; FadD28 FP inh: 12*; Rv3671c protease: 1; BJeLR viability: 3; RecA intein inh: -1; PrP 5UTR inh: -12

What do the screens show for `CCCn1c(=O)c(C(=O)NNS(=O)(=O)c2ccc(Cl)cc2)c(O)c2ccccc21`?
Mtb UGM inh: 0; FadD28 FP inh: -2; Rv3671c protease: -11; BJeLR viability: 4; RecA intein inh: 7; PrP 5UTR inh: -24

Results for COc1ccc(N(CC(=O)N2CCN(c3cccc(C)c3C)CC2)S(=O)(=O)c2c(C)noc2C)cc1 ?
Mtb UGM inh: 1; FadD28 FP inh: -2; Rv3671c protease: 7; BJeLR viability: -7; RecA intein inh: 3; PrP 5UTR inh: -13

Results for Cc1cccc(C)c1NC(=S)N=Nc1c(O)n(C)c2ccc(S(=O)(=O)N3CCOCC3)cc12 ?
Mtb UGM inh: 0; FadD28 FP inh: -3; Rv3671c protease: 2; BJeLR viability: -3; RecA intein inh: 46*; PrP 5UTR inh: -20

What do the screens show for `CN(Cc1ccc(Cl)cc1)C(=O)c1[nH]c(C(F)(F)F)nc1-c1ccccc1`?
FadD28 FP inh: -1

What do the screens show for `COc1ccc2ccc3c(c2c1)N=CC1(O3)N(C)c2ccccc2C1(C)C` (configuration not stated)?
Mtb UGM inh: 1; FadD28 FP inh: -3; Rv3671c protease: -168; BJeLR viability: -2; RecA intein inh: 76*; PrP 5UTR inh: -13

Results for N=c1c2c(-c3ccccc3)c(-c3ccccc3)n(Cc3ccco3)c2ncn1CCCN1CCOCC1 ?
Mtb UGM inh: 0; FadD28 FP inh: 8.8*; Rv3671c protease: -1; BJeLR viability: -3; RecA intein inh: 7; PrP 5UTR inh: 2

Results for O=C(CCN1C(=O)/C(=C\c2cccc(Br)c2)SC1=S)NCCCN1CCOCC1 ?
Mtb UGM inh: 0; FadD28 FP inh: -3; Rv3671c protease: -28; BJeLR viability: 85*; RecA intein inh: 6; PrP 5UTR inh: -6

How did Nc1ccc2nn(-c3ccccc3)nc2c1 do in these assays?
FadD28 FP inh: -1; PrP 5UTR inh: -47

How did Cc1[nH]n(C(N)=S)c(=O)c1C(c1ccccc1)C(C#N)C#N (configuration not stated) do in these assays?
Mtb UGM inh: 0; FadD28 FP inh: 1; Rv3671c protease: -4; BJeLR viability: -4; RecA intein inh: 43*; PrP 5UTR inh: -9

What do the screens show for `CCOC(=O)C1=C(c2ccccc2)NC(=O)NC1c1cc(Cl)c(O)c(OC)c1` (configuration not stated)?
Mtb UGM inh: 2; FadD28 FP inh: 0; Rv3671c protease: 8; BJeLR viability: -1; RecA intein inh: 3; PrP 5UTR inh: -6

What do the screens show for `CCOC(=O)c1c(C)[nH]c(C(=O)OCCOc2ccc(Cl)cc2)c1C`?
Mtb UGM inh: -2; FadD28 FP inh: -2; Rv3671c protease: -10; BJeLR viability: -1; PrP 5UTR inh: -10

What do the screens show for `COc1cc(CN2C[C@@H](CO)O[C@@H](n3cnc4c(NC(C)C)ncnc43)C2)cc(OC)c1OC`?
FadD28 FP inh: -1

What do the screens show for `CC(=O)C1=CCC(c2ccccc2)N(S(=O)(=O)c2cccc(C)c2)C1` (configuration not stated)?
FadD28 FP inh: -5

Results for O=C(Nn1c(O)c(C=C2N=c3ccccc3=N2)sc1=S)c1ccccc1 ?
Mtb UGM inh: 0; FadD28 FP inh: 15*; Rv3671c protease: -5; BJeLR viability: 3; RecA intein inh: -1; PrP 5UTR inh: -16

Results for O=Nc1c(O)c2ccccc2c2ccccc12 ?
Mtb UGM inh: -1; FadD28 FP inh: 1; Rv3671c protease: 5; BJeLR viability: 2; RecA intein inh: 41*; PrP 5UTR inh: -65

What do the screens show for `COc1ccc(S(=O)(=O)N2CCCC(c3cc(C(=O)NCc4cccnc4)no3)C2)cc1` (configuration not stated)?
FadD28 FP inh: -2

How did O=C(CC(c1ccccc1)c1ccccc1O)NCc1ccccc1 (configuration not stated) do in these assays?
Mtb UGM inh: -1; FadD28 FP inh: -3; Rv3671c protease: -5; BJeLR viability: -4; RecA intein inh: 0; PrP 5UTR inh: -31

How did Cc1ccc(CNC(=O)Cc2ccc(-c3ccccc3)cc2)cc1 do in these assays?
Mtb UGM inh: -1; FadD28 FP inh: -2; Rv3671c protease: 3; BJeLR viability: -5; RecA intein inh: 0; PrP 5UTR inh: -58

What do the screens show for `O=C(O)c1ccccc1-c1ccc(C=c2sc3nc4cc(Br)cnc4n3c2=O)o1`?
FadD28 FP inh: 13*

How did O=C1c2ccccc2C(=O)c2c([N+](=O)[O-])ccc(O)c21 do in these assays?
Mtb UGM inh: 1; FadD28 FP inh: -5; Rv3671c protease: 21; PrP 5UTR inh: -31

Results for CCOc1cc(C2C(C#N)=C(N)Oc3n[nH]c(-c4ccncc4)c32)cc([N+](=O)[O-])c1O (configuration not stated) ?
Mtb UGM inh: 1; FadD28 FP inh: -3; Rv3671c protease: -5; BJeLR viability: -3; RecA intein inh: 12; PrP 5UTR inh: -25

How did CCc1cccc2c(C(=O)COC(=O)c3ccccc3)c[nH]c12 do in these assays?
Mtb UGM inh: 0; FadD28 FP inh: 18*; Rv3671c protease: -7; BJeLR viability: 12; RecA intein inh: -1; PrP 5UTR inh: -116

How did OCC[C@@H]1C[C@H](O)[C@@H](O)[C@]2(OCCc3cc(Cl)ccc32)O1 do in these assays?
FadD28 FP inh: 0

Results for CC(C)COC(=O)N1CCCCC1c1cc(C(=O)NC(C)C)no1 (configuration not stated) ?
FadD28 FP inh: 0

What do the screens show for `O=C(CCCCCCC(=O)Nc1ccccc1)NO`?
Mtb UGM inh: 1; FadD28 FP inh: -3; Rv3671c protease: 1; BJeLR viability: 72*; RecA intein inh: -1; PrP 5UTR inh: -79

What do the screens show for `CCN1CCN(CCNC(=O)c2ccc(/C=C3/Sc4ccccc4N(Cc4ccccc4C)C3=O)cc2)CC1`?
FadD28 FP inh: -10; BJeLR viability: 76*; RecA intein inh: 7; PrP 5UTR inh: -8

How did COc1ccc(C2C(C#N)=C(N)Oc3n[nH]c(C)c32)cc1Cn1nc(C)c([N+](=O)[O-])c1C (configuration not stated) do in these assays?
Mtb UGM inh: 1; FadD28 FP inh: 0; Rv3671c protease: -3; BJeLR viability: 5; RecA intein inh: 84*; PrP 5UTR inh: -1

Results for COc1cc(C2C(C#N)=C(N)Oc3n[nH]c(C)c32)ccc1OC(=O)c1ccccc1 (configuration not stated) ?
Mtb UGM inh: -4; FadD28 FP inh: 0; Rv3671c protease: -6; BJeLR viability: -3; RecA intein inh: 38*; PrP 5UTR inh: -14

How did Cc1ccc(-c2nc(-c3ccccc3)no2)c(Cl)c1 do in these assays?
Mtb UGM inh: -1; FadD28 FP inh: 0; Rv3671c protease: -3; BJeLR viability: 11; RecA intein inh: 6; PrP 5UTR inh: 65*

What do the screens show for `CC1(C(=O)NS(=O)(=O)c2ccc3c(c2)CCO3)CCN1C(=O)c1ccccc1CCc1ccccc1` (configuration not stated)?
FadD28 FP inh: -4

Results for CCN(CC)c1nc(N)c2c(N)n(-c3ccccc3C)c(=S)c(C#N)c2c1C#N ?
Mtb UGM inh: 2; FadD28 FP inh: 8.3*; Rv3671c protease: 12; BJeLR viability: 3; RecA intein inh: 6; PrP 5UTR inh: 9

Compound activity: PubChem BioAssay, several laboratories
